Shown are actives, neighbours in structure and some others; about 27% of the full set was active somewhere.
CYP2C19 activ: activators of human cytochrome P450 2C19; recombinant CYP2C19, luciferin-H EGE luminescence; hits give high values; 0 = fully inhibited enzyme, 1 = untreated enzyme; activation factor at 5 µM; 96,000 tested, under 10 active; AID 1025;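 active means activation factor of at least 2 at 5 µM in the primary screen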
Target sequence (P33261 whole entry, looked up): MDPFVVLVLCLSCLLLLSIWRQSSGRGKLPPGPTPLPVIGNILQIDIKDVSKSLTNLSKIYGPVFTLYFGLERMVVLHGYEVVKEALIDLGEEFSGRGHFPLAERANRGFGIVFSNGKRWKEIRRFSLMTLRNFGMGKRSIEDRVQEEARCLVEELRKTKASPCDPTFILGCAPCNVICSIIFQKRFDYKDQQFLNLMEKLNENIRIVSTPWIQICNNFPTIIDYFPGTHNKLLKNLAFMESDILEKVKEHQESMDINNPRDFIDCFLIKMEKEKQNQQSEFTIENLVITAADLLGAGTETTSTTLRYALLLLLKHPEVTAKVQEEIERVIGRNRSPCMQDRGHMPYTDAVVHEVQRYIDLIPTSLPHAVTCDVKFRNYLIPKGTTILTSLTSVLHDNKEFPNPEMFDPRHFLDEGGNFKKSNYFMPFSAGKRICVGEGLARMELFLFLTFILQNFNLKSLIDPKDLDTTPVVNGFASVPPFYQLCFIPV
EphB4 antag: blocks human EphB4 binding to ephrin-B2; P54760; AID 720; inhibition, % at 7 µM; 97,000 compounds, 0.15% hits; EphB4 LBD / TNYL-RAW-Alexa532 peptide, fluorescence polarization;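 active means inhibition above the screen-wide mean inhibition plus 3 SD, cut at about 15% in these data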
CYP2C9 act: CYP2C9 (human) activation. P11712. recombinant CYP2C9, luciferin-H conversion, luminescence; hits give high values; factor 1 = untreated enzyme, 0 = blocked. activation factor at 5 µM. 96,000 compounds, 1.4% hits. AID 1024;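 active means activation factor of 2 or more for CYP2C9 at a 5 µM dose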
CYP2C9 inh: blocks human cytochrome P450 2C9; P11712; CYP2C9 Supersomes, luciferin-H conversion, luminescence; inhibition, % at 5 µM; 96,000 compounds, 20% hits;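 active means blocking of liver enzyme CYP2C9 beyond about 50% at 5 µM, limit read from the data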
CYP2C19 inhib: inhibitors of human CYP2C19 | P33261 | CYP2C19 Supersomes, luciferin-H EGE luminescence, 30 min | inhibition, % at 5 µM | 96,000 compounds, 21% hits | AID 778;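 active means CYP2C19 inhibition above a set limit at 5 µM in the primary screen, cut at about 50% in these data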
A number is an active result; – = inactive; · = not tested or not shown.

SMILES | CYP2C19 activ | EphB4 antag | CYP2C9 act | CYP2C9 inh | CYP2C19 inhib
Cc1nn(CCc2n[nH]c(=S)n2-c2cccc(Cl)c2)c(C)c1[N+](=O)[O-] | – | – | – | – | 57
O=[N+]([O-])c1cc(S(=O)(=O)C(F)(F)F)ccc1Sc1nc2ccccc2s1 | – | – | – | 51 | 63
COc1ccc(-n2c(NCCN(C)C)nc3sc4c(c3c2=O)CCCCC4)cc1 | – | – | – | – | –
Cc1ccc2c(c1)C(C)CC(C)(C)N2C(=O)NC1CCCCC1 (stereo not given) | – | – | – | – | –
O=C(NCCSCc1ccco1)Nc1ccccc1 | – | – | – | – | 79
O=C1CC(c2ccccc2)CN1Cc1ccccc1 (stereo not given) | – | – | – | – | 93
Cc1ccc(OCC(O)CN2CCN(CC(O)COc3ccc(C)cc3)CC2)cc1 (stereo not given) | – | – | – | – | –
CC(CC(=O)Nc1nncs1)c1ccccc1 (stereo not given) | · | – | · | · | ·
COc1cccc(C(=O)Nc2ccc(Cl)c(C(F)(F)F)c2)c1 | – | – | – | 61.8 | –
Cc1nn(-c2ccccc2)c(C)c1NS(=O)(=O)c1ccccc1 | – | – | – | 91.0 | 95.5

Bioassay records as filed in PubChem BioAssay.
